High-throughput results from PubChem BioAssay.
Compounds with a hit are over-represented: about 21% of the library has one in this group of screens.
Pf growth 48h: P. falciparum growth inhibition at 48 hours (one generation). P. falciparum luciferase growth in erythrocytes, 48 h. Potency, µM (titrated, usually from 28.7 µM), without a hit: top-dose activity change, negative = inhibition, most hits filed as inhibitors. hit rate 5.9% among 310,000. AID 504832; further: potency means the concentration at half of the fitted maximal effect; on the % scale 0 is the no-effect control and ±100 the full control effect
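Cell-based growth assay: transgenic P. falciparum expressing firefly luciferase, cultured in red cells within RPMI 1640 containing 0.5% w/v Albumax, 24 mM bicarbonate and gentamycin. A drop in luciferase activity indicates inhibition.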
Shiga toxin inh: Shiga toxin inhibition | hit rate 9.2% among 290,000 | Vero cells, Shiga toxin protein synthesis inhibition reporter | inhibition, % at 38.7 µM; in the data active means inhibition mostly above about 28%, no sharp cut-off; inactive means mostly below about 43%; further: 0% is about no effect
NS1 function inh: blocks influenza NS1 protein function. Potency, µM (titrated, usually from 46.1 µM), inactives show at the highest dose activity, positive = more growth. AID 2326. hit rate 0.4% among 270,000; calls by dose curve; further: potency means the concentration at half of the fitted maximal effect; actives are rising curves; nearly all actives have a fitted effect of over 50% in size
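S. cerevisiae expressing influenza A NS1, grown in glucose, washed, then diluted 1:100 into pH 6.0 -URA galactose medium with 23 nl compound. Growth recovery read as OD600; NS1-free strain serves as control.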
CHX counter: affects cycloheximide protein synthesis inhibition readout, counter-screen. cell reporter, cycloheximide protein synthesis inhibition counterscreen. max response, %. hit rate 12% among 300,000. AID 2314; in the data active means max response mostly above about 13%, no sharp cut-off; inactive means mostly below about 14%; further: read at 38.3 µM for the half of the compounds with a filed dose; 0% is about no effect
Pf growth 96h: inhibits malaria parasite growth, 96 h; hit rate 6.9% among 320,000; AID 504834; Potency, µM (series often up to 28.7 µM), inactives show at the top dose activity change, negative = inhibition, most hits filed as inhibitors; P. falciparum luciferase reporter growth, 96 h; further: potency means the concentration at half of the fitted maximal effect; on the % scale 0 is the no-effect control and ±100 the full control effect
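Infected RBCs, 2% Hct / 0.05% parasitemia final; luciferase-reporter P. falciparum; cpd 96 h, 37 C, 5% CO2; luciferase detection reagent; luminescence.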
The depositor's hits bear a star; u = inconclusive; x = not tested or not shown; [ ] = dose if it differs, or a comment. Unless noted, the call rests on the fitted dose curve; in most records, active means well fitted inhibition curve with a large enough effect; inconclusive means small, poorly fitted or top-dose-only effect, or another doubt; inactive means no such curve, though single readings can be large or run the other way.

SMILES	Pf growth 48h	Shiga toxin inh	NS1 function inh	CHX counter	Pf growth 96h
CCc1n[nH]c(=S)n1/N=C/c1ccc(N(C)c2ccccc2)cc1	10.4µM*	-5.3	x	4.0	u
N#Cc1c(N2CCSCC2)nsc1-c1ccccc1Cl	u	43.3	-55.8%	29.5*	u
CC(C)NC(=O)Nc1n[nH]c(Nc2ccc(Cl)cc2)n1	2.9%	12.5	-0.7%	13.0	u
CC(=O)Nc1c(N)c2ccccc2oc1=O	2.2%	-13.0	3.3%	-0.6	29.8%
Cc1ccc(C(=O)OCC(=O)c2c[nH]c3ccccc23)cc1NC(=O)c1ccco1	-15.4%	45.2	10.4%	19.0*	u
COc1ccc2nc(NC(C)=O)sc2c1	142.0%	82.5*	-10.3%	41.6*	x
Cc1cc(OCC(=O)NNC(=O)c2cccnc2)cc(C)c1Cl	-10.8%	-7.0	-8.2%	-1.3	u
COCCNC(=O)/C(C#N)=C/c1cc(C(C)C)c(OC)cc1C	-13.0%	-6.5	x	-2.0	18.5%
CCOC(=O)c1c(O)cc(C)cc1Nc1ccccc1	-18.2%	-2.1	-3.5%	11.5	u
CN(/N=C/c1ccncc1)c1cnn(-c2ccc(F)c(Cl)c2)c(=O)c1Cl	u	46.3*	0.7%	27.1*	-6.7%
CC(c1ccccc1)N1CCn2c(nc3cc(NC(=O)c4cccs4)ccc32)C1 (configuration not stated)	u	26.3	-56.4%	21.4*	x
CCOC(=O)c1c(NC(=O)Nc2ccc(F)cc2)sc2c1CCN(C)C2	8.28µM*	-7.8	1.7%	-1.5	u
Cc1cccc2cc(CN(CC3CCCO3)C(=O)c3ccco3)c3nnnn3c12 (configuration not stated)	36.6%	-26.8	2.1%	-1.9	13.0%
Nc1c(C(=O)c2ccc(Br)cc2)oc2ccccc12	49.2%	44.7*	-13.5%	29.9*	-5.6%
c1ccc(-c2[nH]ncc2-c2ccnc3ccccc23)nc1	x	-6.2	x	-5.9	x
CCOc1ccc(Nc2c3ccccc3nc3ccccc23)cc1	2.94µM*	35.5*	-68.8%	16.8	2.08µM*
CC1CCCN(c2ccc([N+](=O)[O-])s2)C1 (configuration not stated)	21.8%	12.2	x	16.0*	-9.8%
CCCN1CCN(CCCNC(=O)c2cc3c(=O)oc4ccc(C)cc4c3s2)CC1	13.1%	-9.5	0.8%	-2.2	u
CN1C(=O)C(=O)/C(=C(/O)c2ccccc2)C1c1ccc(Br)cc1 (configuration not stated)	-9.1%	-2.2	1.3%	-1.2	u
CC(C)c1nnc(NC(=O)c2ccc(N3C(=O)CCC3=O)cc2)s1	-28.8%	0.4	-9.7%	-1.5	0.0%
CN1CCc2c(OCC(=O)N3N=C(c4cccs4)CC3c3ccc(F)cc3)cccc2C1=O (configuration not stated)	u	-1.3	12.7%	-1.1	u
O=C(COc1ccccc1Cl)NC(=S)Nc1cccc(NC(=O)c2ccccc2Cl)c1	-4.5%	2.5	-3.6%	12.9	10.6%
Cc1ccccc1CN1CCC(CNC(=O)Nc2ccc(F)cc2F)CC1	2.8%	-9.3	2.7%	-2.5	u
O=C(/C=C/c1ccncc1)c1ccc(NC(=O)c2ccccc2F)cc1	7.0%	-12.8	-23.7%	-5.2	-29.8%
CCOc1ccc(C(=O)Nc2nnc(NC(=S)Nc3ccccc3)s2)cc1	u	69.9*	x	25.5*	u
CN1CCN(c2nc(Nc3cccc(C(F)(F)F)c3)nc(N3CCOCC3)n2)CC1	2.08µM*	-6.9	-31.9%	-3.3	0.5%
COc1cccc(C2c3c(-c4ccccc4O)n[nH]c3C(=O)N2Cc2ccco2)c1 (configuration not stated)	u	1.1	-31.9%	-2.3	-27.3%
